Inconclusive results are not listed. Activity calls are given as the source filed them. The call rests on the fitted dose curve; in most records, active means well fitted curve in the direction sought with a large enough effect; inconclusive means small, poorly fitted or top-dose-only effect, or another doubt; inactive means no such curve, though single readings can be large; an effect the other way counts as inactive or inconclusive.
Molecular target: Cytochrome P450 2C9 (Homo sapiens) (UniProt P11712)
Sequence (P11712 whole entry, looked up): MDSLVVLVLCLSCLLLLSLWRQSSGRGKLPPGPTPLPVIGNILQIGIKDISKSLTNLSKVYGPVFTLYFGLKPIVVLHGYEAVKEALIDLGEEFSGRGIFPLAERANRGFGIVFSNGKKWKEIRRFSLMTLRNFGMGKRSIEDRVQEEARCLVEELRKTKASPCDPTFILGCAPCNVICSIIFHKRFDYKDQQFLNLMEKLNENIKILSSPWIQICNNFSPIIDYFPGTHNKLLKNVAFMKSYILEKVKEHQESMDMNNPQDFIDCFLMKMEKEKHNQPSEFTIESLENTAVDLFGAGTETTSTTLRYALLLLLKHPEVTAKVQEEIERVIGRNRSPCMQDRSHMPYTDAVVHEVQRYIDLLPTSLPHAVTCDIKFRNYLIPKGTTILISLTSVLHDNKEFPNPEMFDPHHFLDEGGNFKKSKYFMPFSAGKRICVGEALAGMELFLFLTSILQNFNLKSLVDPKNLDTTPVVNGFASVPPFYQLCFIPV
Assay: qHTS Assay for Inhibitors and Substrates of Cytochrome P450 2C9 (AID 883); further: nearly all actives have a fitted effect of over 60% in size; on activity change, negative = inhibition: on the % scale 0 is the no-effect control and ±100 the full control effect
Settings: recombinant CYP2C9, luciferin-H luminescence, 60 min; series mostly up to 57.1 µM; activity change, negative = inhibition: at the top concentration
Outline: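 10nM CYP2C9 + 100uM Luciferin-H (=KM), 25mM KPO4; cpd 10 min 37C; NADPH regen, 60 min 37C; stop/detect with P450 Glo-Buffer 20 min; luminescence. Norm. to 57uM sulphaphenazole as full inhibition.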
Potency means the concentration at half of the fitted maximal effect.

Potency, active:
COc1ccc2[nH]cc(CCNc3nc(-c4ccc(N(C)C)cc4)nc4ccccc34)c2c1 398 nM

Activity change, negative = inhibition, inactive:
CS(=O)(=O)Nc1cccc(-c2cc(Nc3ccccc3)ncn2)c1 56.3% [at 2.29 µM]
COc1ccccc1CNc1cc(-c2ccccc2OC)ncn1 31.3% [at 2.29 µM]
CN(Cc1ccco1)c1cc(-c2cccc(C#N)c2)ncn1 12.3% [at 2.29 µM]
Cc1cnc(CNc2cc(-c3ccccc3C(F)(F)F)ncn2)cn1 49.4% [at 2.29 µM]

Molecular target: Cytochrome P450 3A4 (Homo sapiens) (UniProt P08684)
Sequence (P08684 whole entry, looked up): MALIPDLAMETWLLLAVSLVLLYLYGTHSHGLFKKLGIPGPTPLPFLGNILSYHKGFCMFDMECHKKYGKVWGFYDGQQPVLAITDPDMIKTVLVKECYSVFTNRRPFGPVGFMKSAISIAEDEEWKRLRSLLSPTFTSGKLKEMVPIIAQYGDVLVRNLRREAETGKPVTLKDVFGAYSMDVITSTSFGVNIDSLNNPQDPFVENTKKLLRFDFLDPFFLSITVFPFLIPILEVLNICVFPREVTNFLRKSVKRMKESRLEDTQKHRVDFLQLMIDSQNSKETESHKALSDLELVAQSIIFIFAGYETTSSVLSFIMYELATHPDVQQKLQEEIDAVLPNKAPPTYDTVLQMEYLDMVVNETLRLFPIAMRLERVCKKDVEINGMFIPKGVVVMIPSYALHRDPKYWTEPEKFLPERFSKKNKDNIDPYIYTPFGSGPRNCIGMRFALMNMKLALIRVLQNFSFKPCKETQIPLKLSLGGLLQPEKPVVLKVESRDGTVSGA
Assay: qHTS Assay for Inhibitors and Substrates of Cytochrome P450 3A4 (AID 884); further: nearly all actives have a fitted effect of over 50% in size; on activity change, negative = inhibition: on the % scale 0 is the no-effect control and ±100 the full control effect
Settings: recombinant CYP3A4, Luciferin-PPXE luminescence; series mostly up to 57.1 µM; activity change, negative = inhibition: at the top concentration
Outline: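 20 nM human CYP3A4 with 25 uM Luciferin-PPXE (at KM) in 200 mM KPO4, preincubated 10 min with compound; NADPH regeneration started a 60 min RT reaction. Luciferin detected by luminescence, normalized to 57 uM ketoconazole as full inhibition.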

Potency, active:
COc1ccc2[nH]cc(CCNc3nc(-c4ccc(N(C)C)cc4)nc4ccccc34)c2c1 2510 nM
COc1ccc2[nH]cc(CCNc3ccnc(-c4ccc(N(C)C)cc4)n3)c2c1 5010 nM
CC(=O)NCCNc1nc(-c2ccccc2C)nc2ccccc12 5010 nM
COc1ccc2[nH]cc(CCNc3ncncc3-c3cccnc3)c2c1 794 nM
Cc1noc(C)c1-c1nccc(NCc2ccccc2)n1 5010 nM
COc1cccc(-c2cc(NCc3cccnc3)ncn2)c1 3980 nM
COc1ccc2[nH]cc(CCNc3ccnc(-c4ccc5c(c4)OCO5)n3)c2c1 2510 nM
COc1ccc(CNc2ncncc2-c2ccc(C(=O)N(C)C)cc2)c(OC)c1 501 nM
COc1cccc(-c2cncnc2NCc2cnc(C)cn2)c1 1580 nM

Activity change, negative = inhibition, inactive:
Cc1cnc(CNc2cc(-c3ccccc3Cl)ncn2)cn1 60%
Cc1cnc(CNc2cc(-c3ccccc3C(F)(F)F)ncn2)cn1 262%
Cc1cnc(CNc2cc(-c3ccccc3C)ncn2)cn1 85.4%

Molecular target: Cytochrome P450 3A4 (Homo sapiens) (UniProt P08684)
Assay: qHTS Assay for Activators of Cytochrome P450 3A4 (AID 885); further: nearly all actives have a fitted effect of over 65% in size
Settings: recombinant CYP3A4, Luciferin-PPXE luminescence, 60 min; series mostly up to 57.1 µM; activity change, positive = activation: at the top concentration
Outline: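 20nM CYP3A4 + 25uM Luciferin-PPXE (=KM), 200mM KPO4; cpd 10 min RT; NADPH regen, 60 min RT; stop w/ detection buffer, 20 min; luminescence. Normalized to 57 uM ketoconazole.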

Activity change, positive = activation, inactive:
CC(=O)NCCNc1nc(-c2cccc(NS(C)(=O)=O)c2)nc2ccccc12 -72.4%
Cc1noc(C)c1-c1nccc(NCCN2CCOCC2)n1 -30.8%
Cc1cnc(CNc2ccnc(-c3cccc(NS(C)(=O)=O)c3)n2)cn1 -67.9%
CN(C)C(=O)c1ccc(-c2cncnc2-n2ccnc2)cc1 -53.9%
CNc1nc(-c2cccc(C#N)c2)nc2ccccc12 -87.2%
COc1ccc2[nH]cc(CCNc3nc(-c4ccc(N(C)C)cc4)nc4ccccc34)c2c1 -75.8%
COCCNc1nc(-c2c(C)noc2C)nc2ccccc12 -51.8%
CN(C)C(=O)c1ccc(-c2ccc3ncnc(N4CCOCC4)c3c2)cc1 -67.8%
COc1ccccc1CNc1ccnc(-c2ccccc2Cl)n1 -47.7%
Cn1cc(-c2nc3cncnc3n(C3CC3)c2=O)c2ccccc21 -30.7%
COc1ccc(-c2nc3cnc(OCc4ccccc4)nc3n(CCC#N)c2=O)cc1 -51.6%
COc1ccc2[nH]cc(CCNc3ccnc(-c4ccc(N(C)C)cc4)n3)c2c1 -85.8%
Cn1cc(-c2nc3cncnc3n(Cc3ccccc3Cl)c2=O)c2ccccc21 -38.6%
COc1cccc(-c2cc(NCc3cnc(C)cn3)ncn2)c1 -96.3%
CC(=O)NCCNc1nc(-c2ccccc2C)nc2ccccc12 -102%
COc1ccc(Oc2ncc3nc(-c4ccc(F)cc4)c(=O)n(Cc4cccs4)c3n2)cc1 -67.8%
COc1ccc2[nH]cc(CCNc3ncncc3-c3cccnc3)c2c1 -97%
CS(=O)(=O)Nc1cccc(-c2cc(Nc3ccccc3)ncn2)c1 -84.8%
COc1ccccc1CNc1cc(-c2ccccc2OC)ncn1 -63.2%
CN(C)C(=O)c1ccc(-c2nccc(-n3ccnc3)n2)cc1 -58.1%
Cc1noc(C)c1-c1nccc(NCc2ccccc2)n1 -92.2%
COc1cccc(-c2cc(NCc3cccnc3)ncn2)c1 -99.7%
COc1ccc2[nH]cc(CCNc3ccnc(-c4ccc5c(c4)OCO5)n3)c2c1 -91.7%
COc1ccc(CNc2ncncc2-c2ccc(C(=O)N(C)C)cc2)c(OC)c1 -85.6%
Cn1c(=O)c(-c2cc(F)cc(F)c2)nc2cncnc21 -34%
COc1cccc(-c2cncnc2NCc2cnc(C)cn2)c1 -88.5%
COc1ccccc1-c1nc(NCCN2CCOCC2)c2ccccc2n1 -57%
Cc1cnc(CNc2cc(-c3cccnc3)ncn2)cn1 -53.6%

Potency, active:
Cc1cnc(CNc2cc(-c3ccccc3C(F)(F)F)ncn2)cn1 6310 nM
Cc1cnc(CNc2cc(-c3ccccc3C)ncn2)cn1 3160 nM
